Reference: publication PMC7862700, “An all-to-all approach to the identification of sequence-specific readers for epigenetic DNA modifications on cytosine”

How the values were obtained:
Assay in all cases: DAPPL (digital affinity profiling via proximity ligation, sequencing); 10 mM Tris-HCl pH 7.5, 50 mM NaCl, 1 mM DTT, 4% glycerol, room temperature, 30 min; GST-TFs on glutathione beads, 16-mer random dsDNA library, 0.1% formaldehyde crosslink after washing; high values mean tight binding
FEV = target: T1, FEV (Homo sapiens, UniProt Q99581 1-238); conditions: protein: recombinant; tags: N-terminal GST; dsDNA, one strand shown
T1 sequence: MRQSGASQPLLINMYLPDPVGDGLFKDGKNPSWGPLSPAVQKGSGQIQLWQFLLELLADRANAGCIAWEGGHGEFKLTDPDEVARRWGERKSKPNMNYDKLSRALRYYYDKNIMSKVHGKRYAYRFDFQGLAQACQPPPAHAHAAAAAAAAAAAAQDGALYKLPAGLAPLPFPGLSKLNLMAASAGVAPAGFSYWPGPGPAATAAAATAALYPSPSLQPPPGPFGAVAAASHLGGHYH
Method in brief: (§1)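 Human transcription factors were made in yeast as GST fusions, captured on glutathione beads and barcoded with DNA. With a tag-only sample included, the pool was incubated with 200 nmole of a random double-stranded 16-mer DNA library in Tris/NaCl/DTT/glycerol buffer at room temperature for 30 min, then crosslinked with 0.1% formaldehyde after washing, ligated by proximity, amplified and sequenced. For binding signal, each hexamer's read frequency for a factor is divided by its frequency for the tag-only sample.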

ETV5 = ETV5 (Homo sapiens, UniProt P41161 1-510); conditions: protein: recombinant; tags: N-terminal GST; dsDNA, one strand shown
Method in brief: as §1

HSF1 = HSF1 (Homo sapiens, UniProt Q00613 1-529); conditions: protein: recombinant; tags: N-terminal GST; chain copies: 3; dsDNA, one strand shown
Method in brief: as §1

SPIC = target: T2, SPIC (Homo sapiens, UniProt Q8N5J4 1-248); conditions: protein: recombinant; tags: N-terminal GST; dsDNA, one strand shown
T2 sequence: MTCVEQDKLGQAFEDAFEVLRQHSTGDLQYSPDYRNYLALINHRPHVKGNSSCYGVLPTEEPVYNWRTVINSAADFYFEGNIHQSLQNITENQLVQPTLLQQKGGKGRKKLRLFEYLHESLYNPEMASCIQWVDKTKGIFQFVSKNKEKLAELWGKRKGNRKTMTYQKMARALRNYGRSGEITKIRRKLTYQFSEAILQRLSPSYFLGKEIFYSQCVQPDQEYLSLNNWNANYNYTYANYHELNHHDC
Method in brief: as §1

ELF4 = ELF4 (Homo sapiens, UniProt Q99607 1-663); conditions: protein: recombinant; tags: N-terminal GST; dsDNA, one strand shown
Method in brief: as §1

ELK4 = target: T3, ELK4 (Homo sapiens, UniProt P28324-2 1-405); conditions: protein: recombinant; tags: N-terminal GST; dsDNA, one strand shown
T3 sequence: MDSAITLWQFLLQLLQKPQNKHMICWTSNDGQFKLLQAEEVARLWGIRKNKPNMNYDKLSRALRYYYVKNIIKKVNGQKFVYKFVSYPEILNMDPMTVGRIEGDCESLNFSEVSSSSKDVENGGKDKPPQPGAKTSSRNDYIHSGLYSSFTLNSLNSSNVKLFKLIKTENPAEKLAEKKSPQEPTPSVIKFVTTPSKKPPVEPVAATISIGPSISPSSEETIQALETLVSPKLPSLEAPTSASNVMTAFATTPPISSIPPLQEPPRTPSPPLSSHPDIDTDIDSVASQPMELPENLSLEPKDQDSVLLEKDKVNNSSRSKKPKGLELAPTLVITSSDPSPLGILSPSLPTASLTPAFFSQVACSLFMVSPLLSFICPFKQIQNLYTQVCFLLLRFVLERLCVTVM
Method in brief: as §1

ETV2 = target: T4, ETV2 (Homo sapiens, UniProt O00321 1-342); conditions: protein: recombinant; tags: N-terminal GST; dsDNA, one strand shown
T4 sequence: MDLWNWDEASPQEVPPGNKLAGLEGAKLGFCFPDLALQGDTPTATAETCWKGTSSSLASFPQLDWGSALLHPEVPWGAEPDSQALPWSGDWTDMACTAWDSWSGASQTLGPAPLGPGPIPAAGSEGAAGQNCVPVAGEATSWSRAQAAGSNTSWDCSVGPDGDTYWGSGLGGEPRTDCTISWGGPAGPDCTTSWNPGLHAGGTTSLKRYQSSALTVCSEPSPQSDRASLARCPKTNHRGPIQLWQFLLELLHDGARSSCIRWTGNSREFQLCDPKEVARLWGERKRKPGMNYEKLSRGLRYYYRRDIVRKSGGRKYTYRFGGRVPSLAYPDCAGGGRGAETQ
Method in brief: as §1

ELF3 = target: T5, ELF3 (Homo sapiens, UniProt P78545 1-371); conditions: protein: recombinant; tags: N-terminal GST; dsDNA, one strand shown
T5 sequence: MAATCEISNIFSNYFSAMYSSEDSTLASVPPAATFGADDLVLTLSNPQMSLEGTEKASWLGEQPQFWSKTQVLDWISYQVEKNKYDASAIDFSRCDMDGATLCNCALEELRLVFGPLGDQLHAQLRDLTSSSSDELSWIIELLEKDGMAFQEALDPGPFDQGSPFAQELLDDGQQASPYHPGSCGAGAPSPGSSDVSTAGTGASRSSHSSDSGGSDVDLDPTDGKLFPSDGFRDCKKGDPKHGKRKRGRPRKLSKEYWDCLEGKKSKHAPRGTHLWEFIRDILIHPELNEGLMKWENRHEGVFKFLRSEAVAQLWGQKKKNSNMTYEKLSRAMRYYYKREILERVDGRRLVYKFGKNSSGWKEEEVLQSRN
Method in brief: as §1

CRX = CRX (Homo sapiens, UniProt O43186 1-299); conditions: protein: recombinant; tags: N-terminal GST; dsDNA, one strand shown
Method in brief: as §1

ETV1 = ETV1 (Homo sapiens, UniProt P50549 1-477); conditions: protein: recombinant; tags: N-terminal GST; dsDNA, one strand shown
Method in brief: as §1

ERF = target: T6, ERF (Homo sapiens, UniProt P50548 1-548); conditions: protein: recombinant; tags: N-terminal GST; dsDNA, one strand shown
T6 sequence: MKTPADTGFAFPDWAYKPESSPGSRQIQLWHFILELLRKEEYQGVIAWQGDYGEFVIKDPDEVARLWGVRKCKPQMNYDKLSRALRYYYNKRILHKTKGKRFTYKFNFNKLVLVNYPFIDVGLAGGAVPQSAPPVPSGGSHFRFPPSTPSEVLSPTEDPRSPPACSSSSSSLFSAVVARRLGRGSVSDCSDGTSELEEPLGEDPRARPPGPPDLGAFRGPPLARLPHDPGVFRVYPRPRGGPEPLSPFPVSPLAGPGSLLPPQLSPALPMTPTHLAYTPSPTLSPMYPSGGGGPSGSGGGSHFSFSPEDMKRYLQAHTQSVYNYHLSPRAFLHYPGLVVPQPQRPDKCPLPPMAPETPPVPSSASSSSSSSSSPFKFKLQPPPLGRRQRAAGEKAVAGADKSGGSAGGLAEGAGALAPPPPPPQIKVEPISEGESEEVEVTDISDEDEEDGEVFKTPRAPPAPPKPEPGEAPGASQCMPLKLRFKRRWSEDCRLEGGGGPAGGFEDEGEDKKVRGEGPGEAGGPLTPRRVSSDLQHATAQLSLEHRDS
Method in brief: as §1

ETV3L = target: T7, ETV3L (Homo sapiens, UniProt Q6ZN32 1-361); conditions: protein: recombinant; tags: N-terminal GST; dsDNA, one strand shown
T7 sequence: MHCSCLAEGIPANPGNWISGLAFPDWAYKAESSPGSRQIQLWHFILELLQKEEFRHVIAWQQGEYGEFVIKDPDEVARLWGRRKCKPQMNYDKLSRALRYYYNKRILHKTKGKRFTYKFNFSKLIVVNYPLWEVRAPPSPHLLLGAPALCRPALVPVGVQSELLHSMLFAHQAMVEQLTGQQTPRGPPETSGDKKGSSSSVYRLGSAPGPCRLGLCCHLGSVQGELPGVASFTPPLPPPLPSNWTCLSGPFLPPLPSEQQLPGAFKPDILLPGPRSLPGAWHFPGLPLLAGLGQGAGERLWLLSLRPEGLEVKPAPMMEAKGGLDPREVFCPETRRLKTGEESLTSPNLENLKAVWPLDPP
Method in brief: as §1

ETS2 = target: T8, ETS2 (Homo sapiens, UniProt P15036 1-469); conditions: protein: recombinant; tags: N-terminal GST; dsDNA, one strand shown
T8 sequence: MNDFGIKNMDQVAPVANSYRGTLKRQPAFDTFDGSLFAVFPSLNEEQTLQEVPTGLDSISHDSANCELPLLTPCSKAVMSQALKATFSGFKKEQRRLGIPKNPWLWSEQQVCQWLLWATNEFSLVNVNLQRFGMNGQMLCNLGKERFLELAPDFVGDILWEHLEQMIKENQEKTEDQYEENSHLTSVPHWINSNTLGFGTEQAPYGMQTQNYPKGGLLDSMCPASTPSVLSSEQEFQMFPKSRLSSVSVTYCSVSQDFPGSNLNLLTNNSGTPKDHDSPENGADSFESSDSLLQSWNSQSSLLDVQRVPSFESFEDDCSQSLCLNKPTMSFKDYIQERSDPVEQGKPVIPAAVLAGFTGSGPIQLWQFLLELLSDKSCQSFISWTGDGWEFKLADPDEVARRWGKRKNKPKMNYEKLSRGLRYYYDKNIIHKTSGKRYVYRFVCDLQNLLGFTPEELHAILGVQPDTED
Method in brief: as §1

SPDEF = target: T9, SPDEF (Homo sapiens, UniProt O95238 1-335); conditions: protein: recombinant; tags: N-terminal GST; dsDNA, one strand shown
T9 sequence: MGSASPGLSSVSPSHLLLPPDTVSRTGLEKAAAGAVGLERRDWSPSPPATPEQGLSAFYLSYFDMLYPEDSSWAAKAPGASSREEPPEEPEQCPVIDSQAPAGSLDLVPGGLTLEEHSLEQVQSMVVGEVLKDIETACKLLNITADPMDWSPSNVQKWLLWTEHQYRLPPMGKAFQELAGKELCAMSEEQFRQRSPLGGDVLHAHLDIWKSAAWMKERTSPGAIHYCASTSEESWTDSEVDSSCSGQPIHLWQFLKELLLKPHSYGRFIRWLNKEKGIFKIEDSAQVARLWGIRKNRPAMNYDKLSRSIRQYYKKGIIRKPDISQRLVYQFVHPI
Method in brief: as §1

ETV7 = target: T10, ETV7 (Homo sapiens, UniProt Q9Y603 1-341); conditions: protein: recombinant; tags: N-terminal GST; dsDNA, one strand shown
T10 sequence: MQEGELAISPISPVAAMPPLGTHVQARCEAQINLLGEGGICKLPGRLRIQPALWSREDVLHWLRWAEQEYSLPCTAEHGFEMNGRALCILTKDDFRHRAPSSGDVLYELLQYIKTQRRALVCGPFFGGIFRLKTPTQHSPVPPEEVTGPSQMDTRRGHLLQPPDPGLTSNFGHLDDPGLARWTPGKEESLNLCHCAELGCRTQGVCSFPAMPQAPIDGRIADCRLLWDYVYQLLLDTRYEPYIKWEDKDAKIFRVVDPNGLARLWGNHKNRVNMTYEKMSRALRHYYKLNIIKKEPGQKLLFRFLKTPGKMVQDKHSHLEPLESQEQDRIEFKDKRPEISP
Method in brief: as §1

ELF5 = target: T11, ELF5 (Homo sapiens, UniProt Q9UKW6-2 1-255); conditions: protein: recombinant; tags: N-terminal GST; dsDNA, one strand shown
T11 sequence: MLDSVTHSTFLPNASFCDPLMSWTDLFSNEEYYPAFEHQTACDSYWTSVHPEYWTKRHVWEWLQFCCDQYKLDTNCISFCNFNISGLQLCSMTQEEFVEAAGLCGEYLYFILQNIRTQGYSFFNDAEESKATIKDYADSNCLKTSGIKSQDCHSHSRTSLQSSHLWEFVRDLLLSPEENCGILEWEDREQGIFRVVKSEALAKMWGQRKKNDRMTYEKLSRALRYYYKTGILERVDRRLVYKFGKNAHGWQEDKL
Method in brief: as §1

ETV3 = target: T12, ETV3 (Homo sapiens, UniProt P41162-2 1-143); conditions: protein: recombinant; tags: N-terminal GST; dsDNA, one strand shown
T12 sequence: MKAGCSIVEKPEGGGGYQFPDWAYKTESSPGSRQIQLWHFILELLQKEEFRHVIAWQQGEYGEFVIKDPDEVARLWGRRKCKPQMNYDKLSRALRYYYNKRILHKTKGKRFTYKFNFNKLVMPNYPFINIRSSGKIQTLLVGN
Method in brief: as §1

ETV6 = ETV6 (Homo sapiens, UniProt P41212 1-452); conditions: protein: recombinant; tags: N-terminal GST; dsDNA, one strand shown
Method in brief: as §1

ETV5, sequence (P41161 whole entry): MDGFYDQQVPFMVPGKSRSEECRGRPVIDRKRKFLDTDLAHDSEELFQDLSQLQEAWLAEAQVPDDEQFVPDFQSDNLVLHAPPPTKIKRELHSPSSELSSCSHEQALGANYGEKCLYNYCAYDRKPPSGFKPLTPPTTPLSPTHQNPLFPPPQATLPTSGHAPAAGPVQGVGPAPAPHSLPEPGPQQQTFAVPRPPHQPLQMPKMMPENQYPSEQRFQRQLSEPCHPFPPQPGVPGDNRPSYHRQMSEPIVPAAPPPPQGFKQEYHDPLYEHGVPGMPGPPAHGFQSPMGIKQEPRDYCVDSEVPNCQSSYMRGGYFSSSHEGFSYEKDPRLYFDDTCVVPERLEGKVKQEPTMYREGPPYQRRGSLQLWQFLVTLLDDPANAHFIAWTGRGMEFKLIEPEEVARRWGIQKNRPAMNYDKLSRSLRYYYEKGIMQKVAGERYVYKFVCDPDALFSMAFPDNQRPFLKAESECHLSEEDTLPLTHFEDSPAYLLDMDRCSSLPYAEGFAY
ETV1, sequence (P50549 whole entry): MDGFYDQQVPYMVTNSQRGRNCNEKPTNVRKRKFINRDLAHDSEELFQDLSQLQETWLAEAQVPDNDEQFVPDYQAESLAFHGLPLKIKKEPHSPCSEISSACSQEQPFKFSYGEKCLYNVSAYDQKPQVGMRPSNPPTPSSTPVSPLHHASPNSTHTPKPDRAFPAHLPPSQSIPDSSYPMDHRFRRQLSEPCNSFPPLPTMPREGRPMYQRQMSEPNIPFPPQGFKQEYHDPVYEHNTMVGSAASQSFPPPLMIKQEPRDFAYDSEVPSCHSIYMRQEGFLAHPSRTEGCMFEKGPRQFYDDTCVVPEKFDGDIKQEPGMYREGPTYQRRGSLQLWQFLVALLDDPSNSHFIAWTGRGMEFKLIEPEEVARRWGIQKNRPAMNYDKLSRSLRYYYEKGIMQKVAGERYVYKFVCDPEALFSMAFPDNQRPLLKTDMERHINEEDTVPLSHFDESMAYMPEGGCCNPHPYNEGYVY
ETV6, sequence (P41212 whole entry): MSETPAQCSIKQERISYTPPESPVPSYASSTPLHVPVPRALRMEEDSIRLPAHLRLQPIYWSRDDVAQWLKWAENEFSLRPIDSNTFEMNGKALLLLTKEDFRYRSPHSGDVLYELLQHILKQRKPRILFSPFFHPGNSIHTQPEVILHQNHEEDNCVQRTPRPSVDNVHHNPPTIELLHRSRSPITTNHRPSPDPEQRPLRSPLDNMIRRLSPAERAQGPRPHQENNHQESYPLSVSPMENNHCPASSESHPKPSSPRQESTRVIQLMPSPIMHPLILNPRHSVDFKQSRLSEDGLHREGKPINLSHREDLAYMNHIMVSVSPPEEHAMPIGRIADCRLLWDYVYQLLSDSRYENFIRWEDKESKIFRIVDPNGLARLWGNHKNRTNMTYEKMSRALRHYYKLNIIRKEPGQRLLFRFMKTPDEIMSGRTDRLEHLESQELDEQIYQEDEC
HSF1, sequence (Q00613 whole entry): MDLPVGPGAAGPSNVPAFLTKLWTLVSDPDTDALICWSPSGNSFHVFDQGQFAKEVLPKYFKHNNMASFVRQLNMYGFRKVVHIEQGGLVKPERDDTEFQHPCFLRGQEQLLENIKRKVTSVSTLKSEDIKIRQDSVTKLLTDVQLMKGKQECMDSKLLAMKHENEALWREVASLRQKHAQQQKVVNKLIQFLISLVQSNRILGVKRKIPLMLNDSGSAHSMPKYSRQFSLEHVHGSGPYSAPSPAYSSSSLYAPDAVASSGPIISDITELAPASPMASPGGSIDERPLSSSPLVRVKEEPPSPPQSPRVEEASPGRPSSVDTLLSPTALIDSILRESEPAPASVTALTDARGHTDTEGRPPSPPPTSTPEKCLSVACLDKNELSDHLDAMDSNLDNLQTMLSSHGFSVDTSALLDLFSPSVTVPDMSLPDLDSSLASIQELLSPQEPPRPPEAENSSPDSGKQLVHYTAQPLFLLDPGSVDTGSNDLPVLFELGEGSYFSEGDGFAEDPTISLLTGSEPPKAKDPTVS
ELF4, sequence (Q99607 whole entry): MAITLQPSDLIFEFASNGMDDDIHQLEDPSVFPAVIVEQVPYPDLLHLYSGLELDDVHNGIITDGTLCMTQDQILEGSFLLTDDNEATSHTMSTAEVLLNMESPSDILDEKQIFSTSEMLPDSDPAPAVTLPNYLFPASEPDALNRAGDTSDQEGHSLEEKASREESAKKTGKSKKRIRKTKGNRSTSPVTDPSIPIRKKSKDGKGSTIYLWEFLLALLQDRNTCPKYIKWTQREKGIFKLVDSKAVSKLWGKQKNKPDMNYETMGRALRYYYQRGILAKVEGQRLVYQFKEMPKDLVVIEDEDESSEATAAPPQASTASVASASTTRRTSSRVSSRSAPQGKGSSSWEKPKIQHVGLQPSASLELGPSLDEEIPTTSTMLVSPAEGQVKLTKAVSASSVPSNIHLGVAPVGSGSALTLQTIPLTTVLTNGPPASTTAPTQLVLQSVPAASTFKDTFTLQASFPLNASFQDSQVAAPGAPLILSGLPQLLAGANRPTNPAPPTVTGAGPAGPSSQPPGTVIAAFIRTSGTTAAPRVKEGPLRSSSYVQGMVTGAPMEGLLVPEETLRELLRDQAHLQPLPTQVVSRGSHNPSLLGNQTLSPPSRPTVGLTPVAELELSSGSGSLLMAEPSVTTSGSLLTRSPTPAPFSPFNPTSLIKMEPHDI
CRX, sequence (O43186 whole entry): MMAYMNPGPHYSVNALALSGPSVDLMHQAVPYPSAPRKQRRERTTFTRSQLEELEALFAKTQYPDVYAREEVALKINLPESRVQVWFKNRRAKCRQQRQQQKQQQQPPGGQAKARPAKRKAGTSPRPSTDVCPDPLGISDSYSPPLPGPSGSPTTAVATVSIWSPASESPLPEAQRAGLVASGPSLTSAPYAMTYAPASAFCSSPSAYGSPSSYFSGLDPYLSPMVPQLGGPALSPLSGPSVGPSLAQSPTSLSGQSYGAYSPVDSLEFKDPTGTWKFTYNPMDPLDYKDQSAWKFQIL

Sequence: CCCTAT
- binding signal (FEV): 1.39 fold enrichment (6-mer frequency, TF over GST control)
- binding signal (ETV5): 1.29 fold enrichment (6-mer frequency, TF over GST control)
- binding signal (HSF1): 1.13 fold enrichment (6-mer frequency, TF over GST control)
- binding signal (SPIC): 1.2 fold enrichment (6-mer frequency, TF over GST control)
- binding signal (ELF4): 1.37 fold enrichment (6-mer frequency, TF over GST control)
- binding signal (ELK4): 1.29 fold enrichment (6-mer frequency, TF over GST control)
- binding signal (ETV2): 1.33 fold enrichment (6-mer frequency, TF over GST control)
- binding signal (ELF3): 1.29 fold enrichment (6-mer frequency, TF over GST control)
- binding signal (CRX): 1.17 fold enrichment (6-mer frequency, TF over GST control)
- binding signal (ETV1): 1.37 fold enrichment (6-mer frequency, TF over GST control)
- binding signal (ERF): 1.22 fold enrichment (6-mer frequency, TF over GST control)
- binding signal (ETV3L): 1.44 fold enrichment (6-mer frequency, TF over GST control)
- binding signal (ETS2): 1.34 fold enrichment (6-mer frequency, TF over GST control)
- binding signal (SPDEF): 1.31 fold enrichment (6-mer frequency, TF over GST control)
- binding signal (ETV7): 1.3 fold enrichment (6-mer frequency, TF over GST control)
- binding signal (ELF5): 1.43 fold enrichment (6-mer frequency, TF over GST control)
- binding signal (ETV3): 1.34 fold enrichment (6-mer frequency, TF over GST control)
- binding signal (ETV6): 1.28 fold enrichment (6-mer frequency, TF over GST control)
